Assay outcomes: PubChem, National Center for Advancing Translational Sciences (NCATS)
The list is not random: actives were taken first. Their share in the collection is about 9.2%.
ELG1 DNA repair: ELG1-dependent DNA repair inhibition; HEK293T ELG1-luciferase reporter, luminescence, 16 h; DNA damage induced by 5-fluorouridine; Potency, µM (titrated, usually from 46.1 µM), for the others: at the top dose activity change, negative = inhibition, actives largely listed as inhibitors; 330,000 tested, 2.3% active; AID 504467; note: % is set by controls: 0 for no effect and ±100 for the full control effect; nearly all actives have a fitted effect of over 55% in size
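Quantitative HTS, concentration-response format. 2,000 cells/well co-treated with 5-fluorouridine and compound, 16 hr in 5% CO2 at 37 °C; ONE-Glo luminescence read after 30 min.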
SMN2 splice up: enhancers of SMN2 splice variant expression | HEK293 SMN2-luciferase splicing reporter, luminescence, 30-36 h | Potency, µM (highest dose often 46.1 µM), for the others: at the top dose activity change, positive = activation, hits mostly activators | 210,000 tested, 2.8% active; note: % of control where 0% means no effect; nearly all actives have a fitted effect of over 55% in size
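HEK293 cells carry an SMN2 minigene-luciferase reporter in which exon 7 inclusion puts luciferase in frame. Cells were seeded at 2000 cells/well, attached for 10-12 hours, then exposed to compounds for 30-36 hours at 37C before ONE-Glo luminescence.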
ELG1 genotox: genotoxicity induction in ELG1-luciferase HEK293T cells; HEK293T ELG1-luciferase reporter, luminescence, 16 h; AID 504466; 330,000 tested, 1.3% active; Potency, µM (titrated, usually from 46 µM), for inactives: at the top dose activity change, positive = activation, hits mostly activators; note: % of control where 0% means no effect; nearly all actives have a fitted effect of over 60% in size
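Step 1: seed 2,000 HEK293T ELG1-luciferase cells per well. Step 2: add compound or DMSO, incubate 16 hr at 37 °C. Step 3: ONE-Glo, 30 min at room temperature, read luminescence.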
FLuc modulator: counter-screen for miR-21 project: firefly luciferase inhibitors or activators; P08659; purified FLuc, Km substrates, luminescence inhibition; Potency, µM (doses to about 57.5 µM), inactives show top-dose activity change, negative = inhibition, hits mostly inhibitors; 360,000 tested, 6.9% active; AID 588342;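 note: plate controls were vehicle for no effect and reference inhibitor for full effect; nearly all actives have a fitted effect of over 55% in size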
Target sequence (P08659 whole entry, looked up): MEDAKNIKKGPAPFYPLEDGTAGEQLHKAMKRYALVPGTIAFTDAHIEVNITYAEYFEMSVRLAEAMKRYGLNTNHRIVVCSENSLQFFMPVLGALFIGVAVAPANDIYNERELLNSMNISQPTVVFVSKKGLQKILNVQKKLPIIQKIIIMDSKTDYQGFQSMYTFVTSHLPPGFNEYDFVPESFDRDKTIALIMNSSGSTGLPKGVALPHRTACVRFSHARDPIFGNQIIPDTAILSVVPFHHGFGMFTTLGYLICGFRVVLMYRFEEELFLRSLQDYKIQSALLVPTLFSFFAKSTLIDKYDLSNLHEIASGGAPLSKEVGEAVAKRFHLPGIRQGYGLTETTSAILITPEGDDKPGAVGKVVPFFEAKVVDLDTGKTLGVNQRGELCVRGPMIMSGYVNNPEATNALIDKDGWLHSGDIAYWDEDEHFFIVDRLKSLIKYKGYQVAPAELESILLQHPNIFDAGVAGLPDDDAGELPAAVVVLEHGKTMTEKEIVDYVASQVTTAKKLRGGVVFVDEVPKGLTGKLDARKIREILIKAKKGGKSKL
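Biochemical qHTS of compounds, final roughly 60 µM downward over six points, against 10 nM purified firefly luciferase using Km concentrations of substrates (10 uM D-luciferin, 10 uM ATP) in Tris acetate pH 7.5 buffer; luminescence output.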
Rab9 promoter act: Rab9 promoter activation. Potency, µM (titrated, usually from 9.22 µM), for inactives: top-dose activation, negative = inhibition, usual class: activators. AID 485297. Huh7 Rab9 promoter-luciferase reporter, luminescence, 24 h. 320,000 tested, 2.8% active; note: % of control where 0% means no effect; nearly all actives have a fitted effect of over 60% in size
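Using Huh7 cells stably transfected with Rab9 promoter–luciferase, compounds were incubated 24 h at 37 °C, 5% CO2; luciferase luminescence was read 10 min after reagent addition.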
NPC1 promoter act: activates the NPC1 promoter | Huh7 NPC1 promoter luciferase reporter, 24 h | Potency, µM (titrated, usually from 9.22 µM), inactives show at the top dose activation, hits mostly activators | 320,000 tested, 2.4% active; note: % of control where 0% means no effect; nearly all actives have a fitted effect of over 60% in size
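Stably transfected Huh7 (NPC1 promoter→luciferase), 1500 cells/well in Opti-MEM + 10% FBS, 2 h settle, then compound 24 h at 37 °C. Luminescence after 10 min with Amplite reagent.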
Starred values were filed as active, the others as inactive; ? = inconclusive; nt = not tested or not shown; [ ] = another dose, or the depositor's remark. Calls come from the whole dose curve; as a rule, active = well fitted curve in the direction sought with a large enough effect; inconclusive = small, poorly fitted or top-dose-only effect, or another doubt; inactive = no such curve, though single readings can be large; an effect the other way counts as inactive or inconclusive. Potency is the fitted concentration of half-maximal effect.

SMILES	ELG1 DNA repair	SMN2 splice up	ELG1 genotox	FLuc modulator	Rab9 promoter act	NPC1 promoter act
COC(=O)c1ccc2c(c1)C(C)(C)C(/C=C/c1ccc(O)cc1)=[N+]2C	?	-93%	?	13µM*	-36%	-37%
COc1cccc(Cn2cccc(NC(=O)Nc3ccccc3C)c2=O)c1	-15%	nt	-7%	5%	0%	-7%
O=C(/C=C/c1ccc(Cl)c(Cl)c1)NC1=NCCS1	?	15%	18%	?	2.2µM*	2.8µM*
O=C(/C=C/Nc1ccc(F)cc1F)c1ccco1	?	2.8µM*	0.46µM*	0.21µM*	3.5µM*	?
O=C(NCc1ccccc1C(F)(F)F)c1cccc2c1C(=O)c1ccc(N3CCOCC3)cc1S2(=O)=O	5.2µM*	nt	5%	nt	nt	nt
COc1ccc(-n2ccnc2SCC(=O)NC2CCCC2)c(OC)c1	4%	-21%	-3%	4%	-2%	-2%
O=C(NCc1cccc(F)c1)c1ccc(NC(=O)c2nsc3ccccc23)cc1	nt	nt	nt	4.8µM*	nt	nt
COc1ccc(Nc2cc(Cl)nc(N)n2)cc1	?	?	?	-19%	28%	14%
COc1ccc(CCN(C)C(=O)CCNS(=O)(=O)c2ccccc2C(F)(F)F)cc1OC	26%	nt	8%	10%	3%	2%
COCCNS(=O)(=O)c1cc(F)ccc1OC	2%	3.2µM*	-3%	0%	-4%	1%
Cc1cc(C(=O)CSc2nnnn2-c2ccc(O)cc2)c(C)n1Cc1ccc2c(c1)OCO2	18µM*	-38%	-38%	1%	-1%	1%
CCCN(CCC)S(=O)(=O)c1ccc(Cl)c(OC)c1	-9%	-2%	1%	-4%	-3%	-4%
O=C1C=C(NCCN2CCOCC2)C(=O)c2cnccc21	4.1µM*	-101%	-23%	-1%	-49%	-33%
CCCSc1ncc(Cl)c(C(=O)Nc2c(C(=O)c3ccc(F)cc3)oc3ccccc23)n1	nt	-3%	nt	0%	nt	nt
COc1ccc(-c2nc(CS(=O)CC(=O)NC3CCCCC3C)c(C)o2)cc1 (stereo not drawn)	5%	nt	1%	-11%	0%	-1%
CC(=O)N(\C=C/C=C/C=C1\Sc2ccccc2C1=O)c1ccccc1	?	-58%	-5%	7.6µM*	7%	-2%
C=CCOC(=O)c1ccc(N2CCN(c3ccccc3)CC2)nc1	?	nt	4%	17µM*	21%	23%
CCCNC(=O)c1oc2ccc3c(c2c1C)C=CC(C)(C)O3	?	nt	?	11µM*	3.5µM*	?
Cc1ccc(Nc2nc3ccc(C)cc3nc2-n2nc(C)cc2C)c(C)c1	nt	13%	nt	-2%	nt	nt
CCCCc1ccc(NC(=S)N2CCCC(C)C2)cc1 (stereo not drawn)	?	14%	11%	13µM*	16%	8%
Cc1cc(C)n(-c2ccc(Cl)c(C(=O)Nc3cc(C(F)(F)F)ccc3Cl)n2)n1	2%	-18%	-2%	0%	0%	8%
O=C(NNC(=O)c1ccc(-c2ccccc2)cc1)Nc1ccccc1F	-1%	nt	3%	-1%	-3%	0%
COc1ccc(CCNC(=O)COc2ccc(S(=O)(=O)NC(C)C)cc2Cl)cc1OC	?	-21%	-5%	3%	-5%	1%
C/C(Cc1ccccc1)=N\NC(=O)CNC(=O)c1ccc(Cl)cc1	?	nt	0%	-5%	-7%	0%
CN1CCS/C1=C/C=C1/SC(=S)N(Cc2ccccc2)C1=O	?	23%	?	?	?	18%
SMILES	ELG1 DNA repair	SMN2 splice up	ELG1 genotox	FLuc modulator	Rab9 promoter act	NPC1 promoter act
COc1ccc(/C=N/Nc2ncccc2[N+](=O)[O-])c(OC)c1	?	11µM*	2.6µM*	1.1µM*	3.5µM*	?
O=C(Cc1ccccc1)c1c[nH]c(C(=O)NC2CCCC2)c1	-29%	-1%	15%	-3%	4%	-3%
Cc1sc2ncnc(N3CCN(Cc4ccccc4)CC3)c2c1-c1ccc(F)cc1	-22%	nt	-13%	-2%	2%	-4%
COc1ccc(C(=O)Nc2cc3c(cc2Cl)OCCCO3)cc1	?	?	?	9.5µM*	3.5µM*	2µM*
O=C(Oc1ccc(-c2nnco2)cc1)C1CCN(C(=O)c2ccc(F)cc2)CC1	15%	nt	2%	0%	2%	0%
Fc1ccc(Nc2c(-c3c[nH]c4ccccc34)nc3ccccn23)cc1	nt	?	nt	-7%	nt	nt
O=C(/C=C/Nc1ccc(Br)cc1F)c1ccco1	?	1.1µM*	0.33µM*	0.24µM*	0.71µM*	1.1µM*
CCc1nn2c(-c3ccco3)ccnc2c1-c1ccccc1	nt	12%	nt	?	nt	nt
Oc1cc(NCc2cccnc2)ccc1-c1nc2ccccc2o1	?	11µM*	?	7.6µM*	?	1.4µM*
O=C(Nc1ccc(F)c(Cl)c1)C1CCN(c2ncnc3c2nc2n3CCCCC2)CC1	7.3µM*	nt	-1%[9.26 µM]	9%	-11%	-2%
CCc1nnc(NS(=O)(=O)c2ccc(N/C=C/C(=O)c3ccc(C)cc3)cc2)s1	25%	?	0%	24µM*	-6%	0%
Clc1ccc(-c2noc3ncnc(NCCCN4CCN(c5ccccc5)CC4)c23)cc1	nt	nt	nt	0%	nt	nt
O=C(Nc1cccc2c1CCCC2)c1ccco1	-2%	10%	2%	-1%	0%	-1%
COc1ccc(C(=O)N2CCN(C(=O)COc3ccc(Br)cc3)CC2)cc1OC	nt	5%	nt	17µM*	nt	nt
COc1ccc(N/N=C(/C(N)=O)C2=NC(C)(C)Cc3ccccc32)cc1	23µM*	-25%	-10%	-1%	-11%	-7%
CCCCc1nnc(NC(=O)c2oc3ccc(OC)cc3c2C)s1	?	nt	9%	-25%	16%	21%
CCOC(=O)c1ccc(NC(=O)Nc2ccc(OC)c(OC)c2)cc1	?	-4%	-13%	?	-3%	1%
CN(c1ccc(C(=O)Nc2ccc3c(c2)OCO3)cc1)S(C)(=O)=O	?	nt	15%	12µM*	4µM*	2.8µM*
O=C(O)c1ccccc1C(=O)c1ccc(-c2ccccc2)cc1	?	nt	5%	21µM*	1%[1.84 µM]	13%
Cc1nnc(-c2ccccc2)o1	7%	nt	3%	0%	1%	0%
